According to PubChem BioAssay (NCATS):
Inconclusive results are not listed. Entries that show only a call come without a potency. Calls of active or inactive are those of the source. Unless noted, calls come from the whole dose curve; as a rule, active = well fitted curve in the direction sought with a large enough effect; inconclusive = small, poorly fitted or top-dose-only effect, or another doubt; inactive = no such curve, though single readings can be large; an effect the other way counts as inactive or inconclusive.

Tests used:
[1] = molecular target: Dual specificity protein kinase CLK4 (Homo sapiens) (UniProt Q9HAZ1); assay: qHTS Assay for Inhibitors of CDC-like Kinase 4 (Kinase-Glo Assay) (AID 1770); note: potency is the fitted concentration of half-maximal effect; nearly all actives have a fitted effect of over 65% in size
Chain of Dual specificity protein kinase CLK4 (Homo sapiens) (Q9HAZ1 whole entry, looked up): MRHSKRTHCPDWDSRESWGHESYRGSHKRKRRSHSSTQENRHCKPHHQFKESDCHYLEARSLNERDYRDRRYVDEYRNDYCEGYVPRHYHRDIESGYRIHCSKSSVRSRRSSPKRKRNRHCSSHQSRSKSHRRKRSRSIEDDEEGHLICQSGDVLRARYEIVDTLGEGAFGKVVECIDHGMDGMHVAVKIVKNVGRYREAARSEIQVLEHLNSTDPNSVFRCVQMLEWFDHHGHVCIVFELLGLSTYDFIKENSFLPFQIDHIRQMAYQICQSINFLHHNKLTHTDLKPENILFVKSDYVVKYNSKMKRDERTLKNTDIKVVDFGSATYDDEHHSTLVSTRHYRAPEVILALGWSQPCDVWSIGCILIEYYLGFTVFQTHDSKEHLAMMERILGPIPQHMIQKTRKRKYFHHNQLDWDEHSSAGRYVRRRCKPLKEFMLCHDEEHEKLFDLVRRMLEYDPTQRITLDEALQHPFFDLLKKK
How it was run: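 Clk4 25 nM, RS peptide 100 uM, ATP 1 uM, pH 7.5 Tris, 10 mM MgCl2, 2.5 mM DTT; 4.5 h RT; ATP depletion read by Kinase-Glo luminescence.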

[2] = qHTS profiling of the MIPE4 collection as inhibitors of Plasmodium falciparum (3D7) proliferation (AID 743344; call rule not given here); details: P. falciparum 3D7 in erythrocytes, SYBR Green DNA fluorescence, 72 h; at 5.51 µM (top of the series) unless noted
Excerpt: Plasmodium falciparum is a virulent malarial parasite that kills 1-2 million people worldwide each year. Transmitted by mosquitoes, the sporozoite form of the parasite enters the blood stream to infect hepatocytes, where they become merozoites that infect red blood cells (erythrocytes). Within erythrocytes, merozoites begin a […] cycle of growth and division, after which the parasite is released to infect new red blood cells. Gametocytes, which form within erythrocytes as well, circulate in the bloodstream and are ingested by the mosquito, thereby completing the life cycle. To profile malarial isolates for differential chemical responses and to identify inhibitors of malarial growth, an assay that measures P. falciparum growth and replication within erythrocytes was employed. This assay uses a DNA binding fluorescent dye (SYBR Green) to detect parasite DNA following cell lysis. Because mature erythrocytes lack DNA, only Plasmodium-derived DNA is detected.
The SYBR Green viability assay was adapted from a method described previously (Plouffe et al., 2008). For screening 3 ul culture medium was dispensed into 1536 well black clear bottom plates (Aurora Biotechnologies) using a Multidrop Combi (Thermo Fisher Scientific Inc.), 23 nL compounds in DMSO were added by a pin tool (Kalypsys), and 5 ul of erythrocytes infected with P. falciparum (0.3% parasitemia, 2.5% hematocrit final concentration) were added. The plates were incubated at 37 C in a humidified incubator in 5% CO2 for 72 h, and 2 ul lysis buffer (20 mM Tris HCl, 10 mM EDTA, 0.16% saponin, 1.6% triton X, 10X SYBR Green I supplied as 10,000X […] by Invitrogen) was added to each well. […] The following morning, fluorescence intensity at 485(14) nm excitation and 535(25) nm emission wavelengths was measured on an EnVision (Perkin Elmer) plate reader. Plate reads were normalized relative to the control inhibitor (0.29 uM artemisinin) and vehicle (DMSO) wells present on each plate and then corrected by an algorithm using vehicle-only control plates at the beginning and end of the compound plate stack.

[3] = qHTS profiling of the MIPE4 collection as inhibitors of Plasmodium falciparum (DD2) proliferation (AID 743345; call rule not given here); details: P. falciparum Dd2 in erythrocytes, SYBR Green DNA, 72 h; at 5.51 µM (top of the series) unless noted
How it was run: (§1)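 Erythrocytes infected with P. falciparum (0.3% parasitemia, 2.5% hematocrit) incubated with compounds 72 h at 37 C, 5% CO2. Lysis with saponin/Triton buffer containing SYBR Green I, overnight at room temperature in the dark; DNA fluorescence (485/535 nm) normalised to 0.29 uM artemisinin and DMSO.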

[4] = qHTS profiling of the MIPE4 collection as inhibitors of Plasmodium falciparum (DD2) proliferation (Rep 2) (AID 743346; call rule not given here); details: P. falciparum Dd2 in erythrocytes, SYBR Green DNA, 72 h; at 5.51 µM (top of the series) unless noted
How it was run: as §1

[5] = qHTS profiling of the MIPE4 collection as inhibitors of Plasmodium falciparum (HB3) proliferation (AID 743347; call rule not given here); details: P. falciparum HB3 in erythrocytes, SYBR Green DNA, 72 h; at 5.51 µM (top of the series) unless noted
How it was run: as §1

[6] = molecular target: Phospholipid hydroperoxide glutathione peroxidase GPX4 (Homo sapiens) (UniProt P36969); assay: Primary qHTS Assay for Inhibitors of Recombinant Selenoprotein Glutathione Peroxidase 4 (GPX4) (AID 1845192); details: outcome: dose series up to 50 µM unless noted; note: nearly all actives have a fitted effect of over 65% in size
Chain of Phospholipid hydroperoxide glutathione peroxidase GPX4 (Homo sapiens) (P36969 whole entry, looked up): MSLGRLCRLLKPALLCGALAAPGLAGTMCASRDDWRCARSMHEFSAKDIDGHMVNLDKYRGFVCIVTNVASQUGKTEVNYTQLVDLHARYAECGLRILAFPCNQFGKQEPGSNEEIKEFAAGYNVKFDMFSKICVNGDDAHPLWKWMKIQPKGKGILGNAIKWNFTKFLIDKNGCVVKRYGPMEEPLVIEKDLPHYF
How it was run: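 GR-coupled assay: recombinant GPX4 preincubated 30 min with compound at room temperature; final 200 nM GPX4, 1 mM GSH, 0.5 mM cumene hydroperoxide, 0.5 mM NADPH, 100 nM GR, 0.01% BSA, pH 7.5 Tris. NADPH fluorescence (340/450 nm) read at 0 and 15 min.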

[7] = Confirmation and Secondary Assay for Modulators of Hemoglobin Beta Chain Splicing at IVS2 654 locus (AID 910);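 note: HeLa cells stably carrying EGFP split by mutant beta-globin IVS2-654 intron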
How it was run: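 HeLa cells stably expressing EGFP interrupted by β-globin IVS2-654 intron, seeded overnight in Opti-MEM/2% FCS, then treated 2 days at 37 °C. Restored splicing read as total peak GFP intensity per well by laser scanning cytometry (488 nm excitation, 500–520 nm emission); 500 nM antisense PNA as control.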

[8] = Confirmation and Secondary Assay for Modulators of Hemoglobin Beta Chain Splicing at IVS2 705 locus (AID 930);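 note: HeLa cells stably expressing the EGFP-705 splicing reporter; GFP fluorescence per well restored by corrected splicing of the IVS2-705 intron in EGFP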
How it was run: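 Stable HeLa line with EGFP disrupted by mutant beta-globin intron 2 (705). Overnight attachment, then 2 days of compound at 37C, 5% CO2. Signal: peak GFP intensity summed over objects 5-250 µm.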

Structure (SMILES): COc1ccc2[nH]cc(CCNc3cc(-c4cccnc4)ncn3)c2c1
- Potency [1]: 14.1 µM (active)

Structure (SMILES): NC[C@@H]1O[C@H](O[C@H]2[C@H](O)[C@H](O[C@H]3[C@@H](O)[C@H](N)C[C@H](N)[C@H]3O[C@H]3O[C@H](CN)[C@H](O)[C@H](O)[C@H]3N)O[C@@H]2CO)[C@@H](N)[C@@H](O)[C@@H]1O
- parasite growth, % of DMSO control [2]: 98.8%
- parasite growth remaining, % of DMSO control (lower = more inhibition) [3]: 101%
- parasite growth, % of control (lower = inhibition) [4]: 77.1%
- growth, % of control [5]: 77.3%

Structure (SMILES): CCC(=O)O[C@@H]1CC(=O)O[C@H](C)C/C=C/C=C/[C@@H](O)[C@H](C)C[C@H](CC=O)[C@H](OC2O[C@H](C)[C@@H](O[C@H]3C[C@@](C)(O)[C@@H](OC(=O)CC)[C@H](C)O3)[C@H](N(C)C)[C@H]2O)[C@H]1OC (stereo not given in full)
- outcome [6]: inactive

Structure (SMILES): CN(C)C(=O)c1ccc(-c2nc(N(C)Cc3ccco3)c3ccccc3n2)cc1
- Potency [7]: inactive
- outcome [8]: inactive

Structure (SMILES): Cc1cccc(CNc2cc(-c3cccc(C#N)c3)ncn2)c1
- Potency [7]: inactive
- outcome [8]: inactive
